Experimental data reported in ChEMBL document CHEMBL1961873, “Compounds: GSK PKIS; Assays: Nanosyn kinase panel” (2012).
Several values for one entry are separate records, joined by “and”; a condition that tells them apart may be missing. Equal values may be shown once.

Legend:
[1] = molecular target: Mitogen-activated protein kinase 3 (Homo sapiens) (UniProt P27361); conditions: at 1 µM;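 note: values are mean percent inhibition of MAPK3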
[2] = molecular target: SRSF protein kinase 3 (Homo sapiens) (UniProt Q9UPE1); conditions: at 0.1 µM
[3] = molecular target: SRSF protein kinase 3 (Homo sapiens) (UniProt Q9UPE1); conditions: at 1 µM
[4] = molecular target: Mitogen-activated protein kinase 14 (Homo sapiens) (UniProt Q16539); conditions: at 0.1 µM
[5] = molecular target: Mitogen-activated protein kinase 14 (Homo sapiens) (UniProt Q16539); conditions: at 1 µM
[6] = molecular target: Mitogen-activated protein kinase 11 (Homo sapiens) (UniProt Q15759); conditions: at 0.1 µM
[7] = molecular target: Mitogen-activated protein kinase 11 (Homo sapiens) (UniProt Q15759); conditions: at 1 µM
[8] = molecular target: T1, Mitogen-activated protein kinase 13 (Homo sapiens) (UniProt O15264); conditions: at 0.1 µM
T1 sequence (whole entry): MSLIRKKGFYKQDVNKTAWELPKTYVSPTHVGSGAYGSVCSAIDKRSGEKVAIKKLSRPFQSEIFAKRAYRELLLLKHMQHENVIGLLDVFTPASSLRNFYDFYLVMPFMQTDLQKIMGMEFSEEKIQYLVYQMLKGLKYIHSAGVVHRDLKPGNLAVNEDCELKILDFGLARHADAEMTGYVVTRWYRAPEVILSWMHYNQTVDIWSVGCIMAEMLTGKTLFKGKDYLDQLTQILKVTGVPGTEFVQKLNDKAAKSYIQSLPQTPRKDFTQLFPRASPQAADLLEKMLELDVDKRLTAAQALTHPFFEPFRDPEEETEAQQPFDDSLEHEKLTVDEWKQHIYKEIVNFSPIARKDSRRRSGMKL

[9] = molecular target: T1, Mitogen-activated protein kinase 13 (Homo sapiens); conditions: at 1 µM
[10] = molecular target: T2, Mitogen-activated protein kinase 12 (Homo sapiens) (UniProt P53778); conditions: at 0.1 µM
T2 sequence (whole entry): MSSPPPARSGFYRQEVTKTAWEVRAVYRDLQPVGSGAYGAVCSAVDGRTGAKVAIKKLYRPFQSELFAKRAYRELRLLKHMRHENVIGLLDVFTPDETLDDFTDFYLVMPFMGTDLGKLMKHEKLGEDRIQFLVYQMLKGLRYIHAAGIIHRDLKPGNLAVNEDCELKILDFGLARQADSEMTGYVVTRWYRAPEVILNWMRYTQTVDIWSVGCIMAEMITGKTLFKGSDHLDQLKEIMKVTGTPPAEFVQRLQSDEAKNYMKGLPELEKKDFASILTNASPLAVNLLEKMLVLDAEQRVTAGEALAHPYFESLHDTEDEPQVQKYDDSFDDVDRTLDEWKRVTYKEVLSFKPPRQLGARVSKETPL

Sequence of Mitogen-activated protein kinase 14 (Homo sapiens) (Q16539 whole entry): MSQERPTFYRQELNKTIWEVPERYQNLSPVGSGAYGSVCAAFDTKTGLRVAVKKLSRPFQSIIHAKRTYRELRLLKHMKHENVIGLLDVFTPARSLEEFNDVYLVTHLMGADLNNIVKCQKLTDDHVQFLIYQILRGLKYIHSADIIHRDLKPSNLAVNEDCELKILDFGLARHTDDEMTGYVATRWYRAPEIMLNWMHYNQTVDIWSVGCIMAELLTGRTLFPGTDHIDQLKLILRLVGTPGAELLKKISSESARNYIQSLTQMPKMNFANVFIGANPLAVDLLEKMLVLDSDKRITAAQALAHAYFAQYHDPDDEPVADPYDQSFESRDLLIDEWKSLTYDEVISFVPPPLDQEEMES
Sequence of SRSF protein kinase 3 (Homo sapiens) (Q9UPE1 whole entry): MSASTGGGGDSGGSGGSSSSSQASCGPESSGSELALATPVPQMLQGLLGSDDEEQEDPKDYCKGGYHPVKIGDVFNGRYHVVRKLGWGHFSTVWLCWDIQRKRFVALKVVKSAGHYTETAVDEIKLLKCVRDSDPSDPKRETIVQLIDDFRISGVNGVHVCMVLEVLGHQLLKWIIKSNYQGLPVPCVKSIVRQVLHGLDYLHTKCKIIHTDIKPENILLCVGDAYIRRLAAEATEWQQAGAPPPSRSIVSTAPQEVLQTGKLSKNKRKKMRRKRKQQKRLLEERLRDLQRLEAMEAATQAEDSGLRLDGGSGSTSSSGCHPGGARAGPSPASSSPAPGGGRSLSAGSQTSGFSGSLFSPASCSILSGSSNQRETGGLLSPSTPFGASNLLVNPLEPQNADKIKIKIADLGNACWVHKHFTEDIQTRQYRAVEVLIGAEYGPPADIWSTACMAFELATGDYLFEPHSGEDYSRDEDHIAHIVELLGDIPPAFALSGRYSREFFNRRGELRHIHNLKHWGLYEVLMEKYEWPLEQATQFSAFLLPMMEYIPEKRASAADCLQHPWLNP
Sequence of Mitogen-activated protein kinase 3 (Homo sapiens) (P27361 whole entry): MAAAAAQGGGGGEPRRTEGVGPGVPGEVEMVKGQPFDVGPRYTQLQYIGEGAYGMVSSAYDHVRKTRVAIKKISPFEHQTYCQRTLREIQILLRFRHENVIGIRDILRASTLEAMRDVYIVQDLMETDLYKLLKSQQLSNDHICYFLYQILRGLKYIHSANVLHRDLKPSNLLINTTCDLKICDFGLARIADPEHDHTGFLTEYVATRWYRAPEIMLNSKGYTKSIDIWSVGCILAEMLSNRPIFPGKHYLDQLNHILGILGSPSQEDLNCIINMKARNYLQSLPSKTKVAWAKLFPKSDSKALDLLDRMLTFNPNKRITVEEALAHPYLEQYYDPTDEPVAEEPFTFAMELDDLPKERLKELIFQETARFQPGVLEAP
Sequence of Mitogen-activated protein kinase 11 (Homo sapiens) (Q15759 whole entry): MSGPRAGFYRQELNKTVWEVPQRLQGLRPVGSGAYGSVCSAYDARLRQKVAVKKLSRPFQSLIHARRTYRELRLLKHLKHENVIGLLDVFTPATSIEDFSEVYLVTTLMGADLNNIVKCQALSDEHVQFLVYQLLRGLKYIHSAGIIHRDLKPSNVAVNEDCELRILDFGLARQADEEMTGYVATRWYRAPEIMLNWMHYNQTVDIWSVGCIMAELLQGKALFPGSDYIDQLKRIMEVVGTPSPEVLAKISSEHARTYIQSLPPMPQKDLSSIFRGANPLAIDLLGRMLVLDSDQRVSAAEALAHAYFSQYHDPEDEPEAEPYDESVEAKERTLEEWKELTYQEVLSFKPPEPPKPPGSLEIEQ

Structure (SMILES)	inhibition [1]	inhibition [2]	inhibition [3]	inhibition [4]	inhibition [5]	inhibition [6]	inhibition [7]	inhibition [8]	inhibition [9]	inhibition [10]
CCOc1ccc2c(-c3ccnc(Nc4cc(OC)cc(C(F)(F)F)c4)n3)cnn2n1	2.27%	-0.03%	-0.23%	8.65%	2.85%	-0.59%	1.71%	0.55%	2.07%	3.42%
Fc1cccc(COc2ccc(Nc3ncncc3C#Cc3ccccc3)cc2Cl)c1	5.53%	-0.87%	0.58%	6.33%	11.6%	3.77%	8.28%	-1.02%	3.79%	2.17%
CCN1CCC(C(=O)Nc2n[nH]c3nnc(-c4cccc(F)c4F)cc23)CC1	-0.23%	-0.64%	-0.52%	-0.33%	-0.72%	0.08%	0.51%	-1.52%	-2.25%	-0.79%
Cc1c2ccc(N(C)c3ccnc(Nc4cccc(S(N)(=O)=O)c4)n3)cc2nn1C	4.37%	-0.02%	-0.13%	2.68%	17.1%	7.06%	16%	5.49%	5.64%	5.17%
COc1cc(N2CCN(C(C)C)CC2)ccc1Nc1nc(Nc2cccc(F)c2C(=O)O)c2cc[nH]c2n1	5.94%	-1.11%	3.96%	6.33%	9.12%	3.15%	5.38%	4.97%	4.09%	0.95%
COc1ccc(Nc2ncc(-c3ccccc3)o2)cc1OC	1.29%	-1.82%	-2.17%	4.31%	5.01%	1.96%	4.99%	0.77%	2.02%	4.1%
NS(=O)(=O)c1ccc(N/N=C2\C(=O)Nc3ccc(C(=O)NCc4ccncc4)cc32)cc1	26.3%	-1.39%	2.17%	6.35%	6.05%	4.53%	9.75%	1.65%	4.79%	-1.11%
N#Cc1cccc(Nc2ncc(-c3ccccc3)o2)c1	4.14%	-0.78%	0.7%	2.24%	3.69%	1.51%	5.93%	-0.16%	2.33%	3.74%
CC(C)c1ccc(-c2cc(-c3c[nH]nc3-c3ccccn3)ccn2)cc1	-2.17%	-1.14%	0.11%	5.48%	15.8%	1.06%	8.12%	5.51%	0.87%	0.13%
COc1cccc(-n2ncc3c(N/N=C/c4ccc(C(=O)NCCN(C)C)cc4)ncnc32)c1	2.75%	1.28%	0.91%	2.36%	11.8%	0.2%	3.19%	3.46%	23.5%	4.06%
OCCCNc1nccc(-c2c(-c3ccc(F)cc3)nn3cc(C(F)(F)F)ccc23)n1	5.6%	1.09%	3.54%	64.4%	91%	22.7%	68.7%	4.11%	3.39%	3.46%
COC(=O)Nc1nc2cc(Oc3ccc(NC(=O)Nc4ccccc4)cc3)ccc2[nH]1	4.97%	-2.65%	1.09%	1.53%	6.62%	3.05%	8.13%	-0.27%	1.34%	3.43%
O=C(O[C@H]1CN[C@H](C#Cc2cc3ncnc(Nc4ccc5c(cnn5Cc5ccccc5)c4)c3s2)C1)N1CCOCC1	1.75%	-1.9%	-0.82%	0.21%	0.45%	1.51%	4.76%	-1.3%	-2.91%	-1.24%
NS(=O)(=O)c1cccc(N/C=C2\C(=O)Nc3ccccc32)c1	1.27%	-0.21%	0.27%	7.96%	13.5%	6.33%	9.54%	1.07%	5.02%	1.32%
O=C(O[C@H]1CN[C@H](C#Cc2cc3ncnc(Nc4ccc(OCc5cccc(F)c5)c(Cl)c4)c3s2)C1)N1CCOCC1	5.48%	-1.6%	-1.95%	3.55%	7.34%	5.95%	5.11%	1.84%	6.02%	3.76%
CC1(C)CC(n2cnc(-c3ccc(F)cc3)c2-c2ccnc(N)n2)CC(C)(C)N1	1.92%	-0.06%	-1.33%	64.5%	77.6%	13.6%	55.7%	1.83%	1.42%	0.38%

Structure (SMILES)	inhibition [1]	inhibition [2]	inhibition [3]	inhibition [4]	inhibition [5]	inhibition [6]	inhibition [7]	inhibition [8]	inhibition [9]	inhibition [10]
CS(=O)(=O)CCNCc1ccc(-c2ccc3ncnc(Nc4ccc(OCc5cccc(C(F)(F)F)c5)cc4)c3c2)o1	5%	-2.18%	-0.47%	11.9%	13.9%	1.8%	5.06%	5.4%	5.66%	3.43%
CN1CCC(n2cnc(-c3ccc(F)cc3)c2-c2ccnc(NCCO)n2)CC1	6.51%	-0.9%	1.7%	66.3%	86.3%	12.9%	52.5%	2.89%	4.31%	3.94%
NS(=O)(=O)c1ccc(N/N=C2\C(=O)Nc3cccc(CCc4ccncc4)c32)cc1	-1.26%	-1.55%	-0.36%	1.13%	0.21%	1.91%	3.6%	0.17%	-0.27%	0.4%
Fc1ccc(Nc2nccc(-c3c(-c4ccc(C(F)(F)F)cc4)nn4ncccc34)n2)cc1F	-0.07%	0.64%	0.08%	1.53%	8.46%	1.28%	3.29%	-4.93%	4.25%	5.22%
CCS(=O)(=O)c1ccc(OC)c(Nc2ncc(-c3cccc(C(C)=O)c3)o2)c1	4.06%	0.96%	0.97%	2.16%	5.09%	3.95%	3.42%	-0.9%	3.45%	-1.65%
O=C1Nc2ccccc2/C1=C1\CCc2cc(O)ccc21	4.54%	0.01%	-0.36%	4.38%	7.01%	4.9%	5.91%	3.43%	6.56%	4.33%
CCCNc1cccc(-n2ncc3c(N/N=C/c4ccncc4)ncnc32)c1	3.62%	-0.81%	0.97%	1.81%	7.62%	4.76%	25.5%	0.94%	3.1%	0.51%
NC(=O)c1ccc2c(-c3ccnc(NCCCO)n3)c(-c3ccc(F)cc3)nn2c1	8.87%	1.36%	1.23%	74.9%	86.4%	49.5%	68.7%	1.5%	6.27%	2.09%
CNC(=O)c1sc(-n2cnc3cc(OC)c(OC)cc32)cc1OCc1ccccc1C(F)(F)F	3.4%	-2.11%	-0.26%	5.47%	5.08%	4.76%	4.92%	3.34%	1.88%	1.92%
O=C(O[C@H]1CN[C@H](C#Cc2cc3ncnc(Nc4ccc5c(ccn5Cc5cc(F)ccc5F)c4)c3s2)C1)N1CCOCC1	2.72%	-1.71%	-2.33%	5.28%	8.23%	3.16%	5.47%	2.39%	5.7%	3.21%
FC(F)(F)CNc1nccc(-c2cnn3ncccc23)n1	2.69%	-4.16%	-0.66%	6.27%	5.78%	3.94%	6.08%	2.13%	2.49%	1.83%
CN1CCN(Cc2ccc(-c3cc4ncnc(Nc5ccc(OCc6cccc(F)c6)c(Cl)c5)c4s3)o2)CC1	4.3% and 6.64%	-2.01% and -2.56%	-1.87% and -0.88%	11.4% and 3.49%	11.9% and 8.59%	7.76% and 7.78%	11.5% and 9.04%	2.21% and 1.13%	1.76% and 5.79%	1.79% and 3.59%
CNC(=O)c1ncccc1Nc1nc(Nc2cc3c(cc2OC)CCCN3C(=O)CN(C)C)nc2[nH]ccc12	1.38%	0.37%	0.84%	4.75%	8.76%	4.41%	4.4%	8.55%	5.64%	1.94%
Cc1cc(O)cc(C)c1/C=C/c1cncc(C(N)=O)c1	2.77%	1.7%	1.04%	4.9%	6.5%	0.52%	0.8%	2.3%	1.36%	1.1%
COc1ccc(-c2nn3ncccc3c2-c2ccnc(Nc3ccc(F)c(F)c3)n2)cc1	6.78%	-0.12%	3.15%	33%	81%	11.9%	50.9%	0.5%	3.31%	4.66%
